B1: GAGUCGU (DNA:RNA)
RNA: GGGAGACCGGAAUUCAGAUUGUCCGAGUCGUUUAAAUCCCGUCGUAGCCACCA
DNA 1: CAATCTGAATTCCGGTCTCCC
DNA 2: TGGTGGCTACGACGGGATT
B2: AUGCAAU (DNA:RNA)
RNA: B1 RNA with G25A, A26U, U28C, C29A, G30A
DNA 1: CAATCTGAATTCCGGTCTCCC
DNA 2: TGGTGGCTACGACGGGATT
B3: AGAUGAG (DNA:RNA)
RNA: B1 RNA with G25A, A26G, G27A, C29G, G30A, U31G
DNA 1: CAATCTGAATTCCGGTCTCCC
DNA 2: TGGTGGCTACGACGGGATT
B4: ACGGGCC (DNA:RNA)
RNA: B1 RNA with G25A, A26C, U28G, C29G, G30C, U31C
DNA 1: CAATCTGAATTCCGGTCTCCC
DNA 2: TGGTGGCTACGACGGGATT
B5: UGCCUCC (DNA:RNA)
RNA: GGGAGACCGGAAUUCAGAUUGUCCUGCCUCCUUAAAUCCCGUCGUAGCCACCA
DNA 1: CAATCTGAATTCCGGTCTCCC
DNA 2: TGGTGGCTACGACGGGATT
B6: UGCUGCC (DNA:RNA)
RNA: B5 RNA with C28U, U29G
DNA 1: CAATCTGAATTCCGGTCTCCC
DNA 2: TGGTGGCTACGACGGGATT
B7: UGCCUUG (DNA:RNA)
RNA: B5 RNA with C30U, C31G
DNA 1: CAATCTGAATTCCGGTCTCCC
DNA 2: TGGTGGCTACGACGGGATT
B8: UAGUAGG (DNA:RNA)
RNA: B1 RNA with G25U, C29A, U31G
DNA 1: CAATCTGAATTCCGGTCTCCC
DNA 2: TGGTGGCTACGACGGGATT
B9: GGGUGUU (DNA:RNA)
RNA: B1 RNA with A26G, C29G, G30U
DNA 1: CAATCTGAATTCCGGTCTCCC
DNA 2: TGGTGGCTACGACGGGATT
B10: CGGUGUU (DNA:RNA)
RNA: B1 RNA with G25C, A26G, C29G, G30U
DNA 1: CAATCTGAATTCCGGTCTCCC
DNA 2: TGGTGGCTACGACGGGATT
B11: GGUGUGU (DNA:RNA)
RNA: B1 RNA with A26G, G27U, U28G, C29U
DNA 1: CAATCTGAATTCCGGTCTCCC
DNA 2: TGGTGGCTACGACGGGATT
B12: GGGGUGU (DNA:RNA)
RNA: B1 RNA with A26G, U28G, C29U
DNA 1: CAATCTGAATTCCGGTCTCCC
DNA 2: TGGTGGCTACGACGGGATT
B13: CGGGUGU (DNA:RNA)
RNA: B1 RNA with G25C, A26G, U28G, C29U
DNA 1: CAATCTGAATTCCGGTCTCCC
DNA 2: TGGTGGCTACGACGGGATT
B14: CCCGGGU (DNA:RNA)
RNA: B1 RNA with G25C, A26C, G27C, U28G, C29G
DNA 1: CAATCTGAATTCCGGTCTCCC
DNA 2: TGGTGGCTACGACGGGATT
B15: AUAGGCC (DNA:RNA)
RNA: B5 RNA with U25A, G26U, C27A, C28G, U29G
DNA 1: CAATCTGAATTCCGGTCTCCC
DNA 2: TGGTGGCTACGACGGGATT
B16: CCAGAGA (DNA:RNA)
RNA: B1 RNA with G25C, A26C, G27A, U28G, C29A, U31A
DNA 1: CAATCTGAATTCCGGTCTCCC
DNA 2: TGGTGGCTACGACGGGATT
B17: CUCCCAU (DNA:RNA)
RNA: B1 RNA with G25C, A26U, G27C, U28C, G30A
DNA 1: CAATCTGAATTCCGGTCTCCC
DNA 2: TGGTGGCTACGACGGGATT
B18: UUUCACC (DNA:RNA)
RNA: B5 RNA with G26U, C27U, U29A
DNA 1: CAATCTGAATTCCGGTCTCCC
DNA 2: TGGTGGCTACGACGGGATT
B19: GAAAUGA (DNA:RNA)
RNA: B1 RNA with G27A, U28A, C29U, U31A
DNA 1: CAATCTGAATTCCGGTCTCCC
DNA 2: TGGTGGCTACGACGGGATT
B20: GGGAUGA (DNA:RNA)
RNA: B1 RNA with A26G, U28A, C29U, U31A
DNA 1: CAATCTGAATTCCGGTCTCCC
DNA 2: TGGTGGCTACGACGGGATT
B21: GUAAUGA (DNA:RNA)
RNA: B1 RNA with A26U, G27A, U28A, C29U, U31A
DNA 1: CAATCTGAATTCCGGTCTCCC
DNA 2: TGGTGGCTACGACGGGATT
B22: CGGAUGA (DNA:RNA)
RNA: B1 RNA with G25C, A26G, U28A, C29U, U31A
DNA 1: CAATCTGAATTCCGGTCTCCC
DNA 2: TGGTGGCTACGACGGGATT
B23: GGAAUGA (DNA:RNA)
RNA: B1 RNA with A26G, G27A, U28A, C29U, U31A
DNA 1: CAATCTGAATTCCGGTCTCCC
DNA 2: TGGTGGCTACGACGGGATT
B24: GGAUGAA (DNA:RNA)
RNA: B1 RNA with A26G, G27A, C29G, G30A, U31A
DNA 1: CAATCTGAATTCCGGTCTCCC
DNA 2: TGGTGGCTACGACGGGATT
B25: UCACGAG (DNA:RNA)
RNA: B5 RNA with G26C, C27A, U29G, C30A, C31G
DNA 1: CAATCTGAATTCCGGTCTCCC
DNA 2: TGGTGGCTACGACGGGATT
B26: GCGUGGA (DNA:RNA)
RNA: B1 RNA with A26C, C29G, U31A
DNA 1: CAATCTGAATTCCGGTCTCCC
DNA 2: TGGTGGCTACGACGGGATT
B27: GGAAGUG (DNA:RNA)
RNA: B1 RNA with A26G, G27A, U28A, C29G, G30U, U31G
DNA 1: CAATCTGAATTCCGGTCTCCC
DNA 2: TGGTGGCTACGACGGGATT
B28: ACCACGU (DNA:RNA)
RNA: B1 RNA with G25A, A26C, G27C, U28A
DNA 1: CAATCTGAATTCCGGTCTCCC
DNA 2: TGGTGGCTACGACGGGATT
B29: GGGCACG (DNA:RNA)
RNA: B5 RNA with U25G, C27G, U29A, C31G
DNA 1: CAATCTGAATTCCGGTCTCCC
DNA 2: TGGTGGCTACGACGGGATT
B30: GGGCACC (DNA:RNA)
RNA: B5 RNA with U25G, C27G, U29A
DNA 1: CAATCTGAATTCCGGTCTCCC
DNA 2: TGGTGGCTACGACGGGATT
B31: ACGUCGU (DNA:RNA)
RNA: B1 RNA with G25A, A26C
DNA 1: CAATCTGAATTCCGGTCTCCC
DNA 2: TGGTGGCTACGACGGGATT
B32: GGCACGU (DNA:RNA)
RNA: B1 RNA with A26G, G27C, U28A
DNA 1: CAATCTGAATTCCGGTCTCCC
DNA 2: TGGTGGCTACGACGGGATT
B33: UGGCACG (DNA:RNA)
RNA: B5 RNA with C27G, U29A, C31G
DNA 1: CAATCTGAATTCCGGTCTCCC
DNA 2: TGGTGGCTACGACGGGATT
B34: AGCCACG (DNA:RNA)
RNA: B5 RNA with U25A, U29A, C31G
DNA 1: CAATCTGAATTCCGGTCTCCC
DNA 2: TGGTGGCTACGACGGGATT
B35: AGGCACC (DNA:RNA)
RNA: B5 RNA with U25A, C27G, U29A
DNA 1: CAATCTGAATTCCGGTCTCCC
DNA 2: TGGTGGCTACGACGGGATT
B36: GGGGCAC (DNA:RNA)
RNA: B1 RNA with A26G, U28G, G30A, U31C
DNA 1: CAATCTGAATTCCGGTCTCCC
DNA 2: TGGTGGCTACGACGGGATT
B37: AGGCACG (DNA:RNA)
RNA: B5 RNA with U25A, C27G, U29A, C31G
DNA 1: CAATCTGAATTCCGGTCTCCC
DNA 2: TGGTGGCTACGACGGGATT
B38: UGGCACC (DNA:RNA)
RNA: B5 RNA with C27G, U29A
DNA 1: CAATCTGAATTCCGGTCTCCC
DNA 2: TGGTGGCTACGACGGGATT
B39: UGGCAGA (DNA:RNA)
RNA: B5 RNA with C27G, U29A, C30G, C31A
DNA 1: CAATCTGAATTCCGGTCTCCC
DNA 2: TGGTGGCTACGACGGGATT

Drawing on paper PMC9911399, “Two distinct binding modes provide the RNA-binding protein RbFox with extraordinary sequence specificity”, this text covers binding signal for 39 molecules.

Substitutions are numbered along the chain they refer to; changes in the protein carry UniProt numbers. Whole data set: some 16,000 sequences, median “ka relative to ugcaugu” near 0.0091, cut for the highest 2% near 0.032. This excerpt belongs to a sample that is enriched for the highest values.

This assay has as its target T1, RBFOX1 RRM (Homo sapiens, UniProt Q9NWB1 109-208).
T1 sequence: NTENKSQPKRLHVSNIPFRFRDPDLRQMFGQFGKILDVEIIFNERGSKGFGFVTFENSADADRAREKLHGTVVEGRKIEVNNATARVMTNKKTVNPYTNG
The assay is described as follows: EMSA; HiTS-Eq, 1 nM pool, 10 min; buffer printed only for the single-RNA assays: 10 mM Tris pH 7.5, 150 mM NaCl, 3.4 mM EDTA, 0.001% NP-40, 30 C. The conditions noted are these: tags: His6 N-terminal (pET28a); label: 5' 32P. In a few lines: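 Purified RbFox RRM, wild type or mutant, was incubated for 10 min in 50 µL with 1 nM of a 5′-radiolabelled RNA pool carrying 7 randomized nucleotides, whose flanks were annealed to DNA oligonucleotides, over a series of increasing protein concentrations. Unbound RNA was resolved on 8% native PAGE, cut out, reverse-transcribed, barcoded by PCR and sequenced on an Illumina HiSeq 2500. Relative association constants were derived from changes in read counts for each RNA species versus the control reaction and normalised to the cognate motif.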
With B1, the binding signal is 0.0129 KA relative to UGCAUGU.

For B2, the binding signal is 0.00453 KA relative to UGCAUGU.

Take B3: the binding signal is 0.0142 KA relative to UGCAUGU.

B4: the binding signal is 0.0142 KA relative to UGCAUGU.

For the molecule B5, the binding signal was 0.00846 KA relative to UGCAUGU.

As to B6, the binding signal is 0.0265 KA relative to UGCAUGU.

As for B7, the binding signal is 0.0505 KA relative to UGCAUGU.

In the case of B8, the binding signal was 0.00933 KA relative to UGCAUGU.

B9: the binding signal was 0.0233 KA relative to UGCAUGU.

B10: the binding signal is 0.0192 KA relative to UGCAUGU.

Turning to B11, the binding signal is 0.0173 KA relative to UGCAUGU.

For the molecule B12, the binding signal was 0.038 KA relative to UGCAUGU.

In the case of B13, the binding signal is 0.0321 KA relative to UGCAUGU.

As for B14, the binding signal is 0.00573 KA relative to UGCAUGU.

Turning to B15, the binding signal is 0.0113 KA relative to UGCAUGU.

Take B16: the binding signal is 0.0103 KA relative to UGCAUGU.

Consider B17, for which the binding signal was 0.00325 KA relative to UGCAUGU.

Consider B18, for which the binding signal was 0.00771 KA relative to UGCAUGU.

Turning to B19, the binding signal was 0.0134 KA relative to UGCAUGU.

For B20, the binding signal is 0.0379 KA relative to UGCAUGU.

Turning to B21, the binding signal is 0.0136 KA relative to UGCAUGU.

Turning to B22, the binding signal is 0.0221 KA relative to UGCAUGU.

As to B23, the binding signal is 0.0487 KA relative to UGCAUGU.

As to B24, the binding signal is 0.0174 KA relative to UGCAUGU.

For B25, the binding signal was 0.0108 KA relative to UGCAUGU.

Take B26: the binding signal is 0.0179 KA relative to UGCAUGU.

Turning to B27, the binding signal is 0.0211 KA relative to UGCAUGU.

As to B28, the binding signal is 0.00412 KA relative to UGCAUGU.

Take B29: the binding signal is 0.0317 KA relative to UGCAUGU.

With B30, the binding signal was 0.0223 KA relative to UGCAUGU.

Take B31: the binding signal is 0.00803 KA relative to UGCAUGU.

Regarding B32, the binding signal is 0.0321 KA relative to UGCAUGU.

For B33, the binding signal was 0.0541 KA relative to UGCAUGU.

Take B34: the binding signal is 0.00567 KA relative to UGCAUGU.

In the case of B35, the binding signal is 0.00933 KA relative to UGCAUGU.

Consider B36, for which the binding signal is 0.0252 KA relative to UGCAUGU.

For the molecule B37, the binding signal is 0.0414 KA relative to UGCAUGU.

For B38, the binding signal is 0.0134 KA relative to UGCAUGU.

As for B39, the binding signal was 0.0265 KA relative to UGCAUGU.
